# Compounds with a hit are over-represented: about 1.5% of the library has one in this group of screens.
# rTrxR1 inhibitor = qHTS Assay for Inhibitors of Mammalian Selenoprotein Thioredoxin Reductase 1 (TrxR1): qHTS; Thioredoxin reductase 1, cytoplasmic (Rattus norvegicus), O89049; recombinant rTrxR1, NADPH fluorescence consumption, selenite substrate; Potency, µM (doses to about 114 µM), inactives show top-dose activity change, negative = inhibition, hits mostly inhibitors; actives 1% (n = 390,000); AID 588453, 2011; further: potency means the concentration at half of the fitted maximal effect; nearly all actives have a fitted effect of over 65% in size
#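 Rat TrxR1 (90 nM in the dispensed reagent) was pre-reduced with 400 uM NADPH for 5 min at room temperature, then incubated with compound for 15 min. After 400 uM selenite was added, NADPH fluorescence (Ex 340/Em 450 nm) was followed for 8 min.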
# TrxR1 substrate = qHTS Assay for Substrates of Mammalian Selenoprotein Thioredoxin Reductase 1 (TrxR1): qHTS; actives 0.01% (n = 390,000); AID 588456, 2011; Potency, µM (highest dose often 114 µM), for inactives: top-dose activity change, negative = substrate turnover; purified TrxR1 substrate turnover, NADPH consumption readout; Thioredoxin reductase 1, cytoplasmic (Rattus norvegicus), O89049; further: potency means the concentration at half of the fitted maximal effect; nearly all actives have a fitted effect of over 50% in size
#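 Rat TrxR1, dispensed at 90 nM, was prereduced with 400 uM NADPH (final) for 5 min at ~22 deg C, then incubated with compound 15 min before 400 uM selenite. A first-read NADPH fluorescence drop versus no-compound background flagged substrates.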
# CtBP-E1A blk = qHTS Assay for Inhibitors of the CtBP/E1A Interaction; actives 0.49% (n = 340,000); AlphaScreen GST-E1A/His-CtBP binding, 1536-well; hits give low values; activity change, % (concentration not given with the values); in the data active means activity change below about -65%; inconclusive means mostly about -30% to -63%
#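 Protein mix (5X: 125 nM each GST-E1A, His-CtBP) was incubated with pinned compound 2 h at 37 deg C in dark, in 50 mM Tris pH 8.0 buffer with 300 mM NaCl. Glutathione donor and nickel acceptor beads followed; AlphaScreen signal read after 1 h.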
# Six1-Eya2 blk = qHTS Assay for Inhibitors of the Six1/Eya2 Interaction | Homeobox protein SIX1 (Homo sapiens) + Protein phosphatase EYA2 (Homo sapiens), … | AlphaScreen GST-Six1/His-Eya2 binding, biochemical; hits give low values | activity change, % (test concentration not listed) | actives 0.56% (n = 360,000) | AID 651725, 2012; in the data active means activity change below about -65%; inconclusive means mostly about -30% to -63%
#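 GST-Six1 + His-Eya2 (5X stock: 250/500 nM); Tris pH 8.0, 300 mM NaCl, 0.05% BSA, 0.02% Tween 20; GSH donor/Ni acceptor beads; 1 h 37 °C dark; AlphaScreen readout.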
# GALK inh = qHTS Assay for Inhibitors of Human Galactokinase (GALK). P51570. Purified GALK, Kinase-Glo residual ATP luminescence. Potency, µM (titrated, usually from 57.5 µM), for the others: at the top dose activity change, negative = inhibition, usual class: inhibitors. actives 0.007% (n = 270,000). AID 1868, 2009; further: potency means the concentration at half of the fitted maximal effect
# Target sequence (P51570 whole entry, looked up): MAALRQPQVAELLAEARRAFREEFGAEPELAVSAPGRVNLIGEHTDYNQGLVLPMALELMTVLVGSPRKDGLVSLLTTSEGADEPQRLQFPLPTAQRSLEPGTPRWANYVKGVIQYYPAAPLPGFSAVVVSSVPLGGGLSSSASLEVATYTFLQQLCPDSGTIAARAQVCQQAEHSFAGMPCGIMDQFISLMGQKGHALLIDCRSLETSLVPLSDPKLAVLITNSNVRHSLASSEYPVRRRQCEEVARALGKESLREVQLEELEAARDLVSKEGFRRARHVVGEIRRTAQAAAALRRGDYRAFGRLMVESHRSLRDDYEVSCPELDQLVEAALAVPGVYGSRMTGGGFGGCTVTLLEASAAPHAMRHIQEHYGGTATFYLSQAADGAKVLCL
#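 ATP-depletion format; final 35 uM ATP, 100 uM D-galactose, 5 nM enzyme; pH 8.0 HEPES/Mg2+ buffer; 60 min RT; luminescence read 10 min after detection reagent.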
# Eya2 phos inh = qHTS Assay for Inhibitors of the Phosphatase Activity of Eya2 | actives 0.006% (n = 330,000) | Protein phosphatase EYA2 (Homo sapiens), O00167 | Potency, µM (series often up to 76.9 µM), inactives show top-dose activity, negative = inhibition, usual class: inhibitors | recombinant Eya2, OMFP fluorescence dephosphorylation (OMFP is methylfluorescein phosphate) | AID 488837, 2010; further: potency means the concentration at half of the fitted maximal effect
#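 Eya2 protein (added as 0.2 uM solution) was preincubated with compound for 10 min at ambient temperature in 50 mM HEPES pH 7.5, 50 mM NaCl, 5 uM MgCl2, 0.05% BSA, 1 mM DTT. OMFP (added at 50 uM) then reacted 10 min; fluorescence read at 485/525 nm.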
# An asterisk follows results filed as active; ? = inconclusive; · = no result shown; [ ] = another dose, or the depositor's remark. Unless noted, the call rests on the fitted dose curve; in most records, active means well fitted curve in the direction sought with a large enough effect; inconclusive means small, poorly fitted or top-dose-only effect, or another doubt; inactive means no such curve, though single readings can be large; an effect the other way counts as inactive or inconclusive. On the % scale 0 is the no-effect control and ±100 the full control effect.
SMILES,rTrxR1 inhibitor,TrxR1 substrate,CtBP-E1A blk,Six1-Eya2 blk,GALK inh,Eya2 phos inh
O=C(Cc1ccc(-c2ccccc2)cc1)NO,-7%,-8%,·,·,·,·
O=C(c1ccc(S(=O)(=O)Cc2ccccc2Cl)c([N+](=O)[O-])c1)N1CCOCC1,14µM*,4%,2,1,1%,7%
Fc1ccc(CSc2nncn3c2cc2occc23)c(Cl)c1,11%,1%,·,·,·,·
C=C1NN(C)C(=O)N1c1ccc(OC)cc1,24%,10%[0.0914 µM],·,·,·,·
Cn1ccnc1SCc1ccc([N+](=O)[O-])cc1,3%,8%[57.1 µM],1,-2,3%,3%
CCOc1ccc(/C=N/NC(=O)c2[nH]ncc2Br)c(O)c1,5%,0%,-92*,-83*,23%,1%
Nc1ccc(/C=C2\C=Cc3ccccc32)cc1,-14%[0.0914 µM],-4%,·,·,·,·
CN(C1=C(N2CCOCC2)C(=O)c2ccccc2C1=O)c1ccccc1,?,1%,?,-82*,2%,-8%
FC(F)(F)c1cc(-c2ccccc2)nc(N2CCCCCC2)n1,17%[57.1 µM],7%,21,23,-2%,10%
CCC(=O)NC(c1cccs1)c1cc(Br)c2cccnc2c1O (stereo not given),·,·,·,·,·,3%
COc1ccc(CNC(=O)Cn2ncn3nc(-c4cccs4)cc3c2=O)cc1,22%,10%,·,·,·,·
O=C(COC(=O)Cc1cccc(C(F)(F)F)c1)NCc1ccco1,35µM*,-5%,0,-24,·,9%
CSC(=S)NN=C(C)c1cccc(C)n1,?,6%[57.1 µM],-93*,-91*,·,·
CCN(CC)C(NC(=O)Cc1ccccc1)C(Cl)(Cl)Cl (stereo not given),7.9µM*,11%,-2,2,-3%,4%
CN(CCCNC(=O)c1ccc(/C=N/O)nc1)CCCN(C)Cc1ccccc1,-9%,-6%,?,?,1%,17%
Cc1ccc2nc(/C(C#N)=C\c3ccc(N4CCOCC4)o3)[nH]c2c1,13µM*,5%,2,?,0%,?
CN(C)CCCNC(=O)C1CCNCC1,71µM*,-6%,5,2,-4%,13%
CCc1ccc(NCc2cc3ccc(OC)cc3n(CC(=O)Nc3ccccc3C)c2=O)cc1,12%,0%,·,·,·,·
COc1ccc(C[C@@H]2OC3(C=CC(=O)C=C3)O[C@H]2Cc2ccc(OC)cc2)cc1,0.56µM*,-1%,2,-28,·,·
Cc1[nH]c(=O)[nH]c(=O)c1C1N2CC3(C(C)C)CN1CC(C(C)C)(C2)C3=O (stereo not given),23%,0%,·,·,·,·
CCOc1cc(-c2ccc(OC(=O)c3ccc(OC)cc3)c(OC)c2)cc(=O)c2c(C)oc(C)c12,35µM*,-3%,·,·,·,·
CCOC(=O)N1CCN(Cc2nc3cc(NC(=O)c4ccc([N+](=O)[O-])cc4)ccc3n2C(C)C)CC1,-7%,-7%,·,·,·,·
O=C(NCCc1ccccn1)c1ccc(OC(F)F)cc1,-6%,-10%,-7,1,-3%,2%
CC1CCCC(NC(=O)NC(=O)CCl)C1C (stereo not given),7.9µM*,0%,-2,7,0%,0%
Cc1[nH]c(-c2ccc3c(c2)OCO3)nc1C(=O)O,7%[57.1 µM],18%[57.1 µM],2,-1,4%,-4%
SMILES,rTrxR1 inhibitor,TrxR1 substrate,CtBP-E1A blk,Six1-Eya2 blk,GALK inh,Eya2 phos inh
COc1cccc(CNC(=O)Cc2ccc(NC(=O)N3CCCCc4ccccc43)cc2)c1OC,1%[57.1 µM],-4%[57.1 µM],·,·,·,·
O=C1/C(=C/c2ccc(C(=O)O)cc2)CCC/C1=C\c1ccc(C(=O)O)cc1,-31%,-22%,3,-67*,-3%,7%
CCOC(=O)CNC(=O)Nc1cc(C(=O)NCc2ccc(C(C)C)cc2)ccc1N1CCCC1,11%[57.1 µM],2%[57.1 µM],·,·,·,·
Cc1nc(N2CCOCC2)c2c(C(=O)N3CCN(c4cc(Cl)ccc4C)CC3)c(C)oc2n1,21%,-3%,·,·,·,·
O=C1c2oc3ccccc3c(=O)c2C(c2cccc(O)c2)N1CCCN1CCOCC1 (stereo not given),45µM*,4%,1,-8,2%,-10%
COc1ccc(Cc2c(O)nc(SCC(C)C)[nH]c2=O)cc1,9%,4%,-3,-4,3%,-6%
O=C(CSc1nnc(C2CCCCC2)n1Cc1ccccc1)NCc1ccco1,45µM*,-3%,-4,-3,2%,14%
O=C1CN(C(=O)COC(=O)c2ccc(N3CCCCCC3)c([N+](=O)[O-])c2)c2ccccc2N1,12%[57.1 µM],6%[57.1 µM],-24,-21,0%,-4%
CCCCC(=O)NC(c1ccc(C(C)C)cc1)c1ccc2cccnc2c1O (stereo not given),30%[11.4 µM],-5%,-22,-24,1%,-3%
CCCS(=O)(=O)Nc1cccc(-c2ccc3nnc(C)n3n2)c1,7%,1%,·,-25,2%,9%
C/C(=N\NC(=S)NC1CCCCC1)c1ccc(Cl)c(Cl)c1,0%,-5%,-3,-4,-2%,0%
CCn1c(SCC(=O)N/N=C/C=C/c2ccco2)nnc1-c1ccccc1,35µM*,-7%,-5,?,1%,1%
CCCCNC(=O)CSc1nc2ccccc2nc1Cc1ccccc1,23%[57.1 µM],3%[57.1 µM],·,·,·,·
Cc1nc([N+](=O)[O-])c(Br)n1CC(=O)c1cccc([N+](=O)[O-])c1,7.1µM*,-3%[57.1 µM],8,-26,-1%,-5%
O=C1C=CC2(C=C1)O[C@H](Cc1ccccc1)[C@@H](Cc1ccccc1)O2,0.89µM*,4%[11.4 µM],6,-19,·,·
O=C(N/N=C/c1c(Cl)nc2ccccn2c1=O)c1cccnc1,?,8%,-14,-69*,1%,1%
CC(C)(C)c1ccc(C(=O)CC(Sc2ccc(Cl)cc2)C(=O)O)cc1 (stereo not given),56µM*,-6%,1,-4,4%,-4%
COc1ccc(N2C(=O)[C@@H]3C(c4cccnc4)=NO[C@@H]3C2=O)cc1,?,0%,·,2,0%,-10%
Cc1ccc(/C=C/C(=O)N2CCN(c3ncccn3)CC2)o1,22µM*,-11%,18,13,0%,10%
CC(C(=O)NCc1cccc(Br)c1)n1ncn2cccc2c1=O (stereo not given),?,8%,·,·,·,·
